In PubChem BioAssay one finds composite z-score, z-score and composite Z-score data, which are given here for six molecules.

Experiment [1] deals with Human papillomavirus type 1a protein E7 (residues 44-93). Description: small molecules binding HPV E7 44-93 – biochemical, small-molecule microarray, residues 44-93, 635 nm fluorescence, primary screen (AID 1108).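 Also: E7 fragment applied at 1 µg/mL in TBST for 1 h at 4 C; score combines spot fluorescence with its signal to noise ratio.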 Conditions: fluorescence 635 nm, higher = more signal.
Experiment [2] can be described thus: hepatitis C replication reporter changes, two-sided – Huh7 cells, luciferase reporter, HCV replication inhibitor project, primary screen (AID 1109).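 Also: huh7 hepatoma cells harbouring a luciferase neomycin HCV replicon reporter; luciferase luminescence as measure of HCV replicon replication; test concentration not given here.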 Conditions: Huh7 HCV replicon luciferase reporter, 48 h; higher = more signal. Background: In a reporter assay the amount or activity of a reporter protein is the signal.
Experiment [3] addresses Left-right determination factor 2 (Homo sapiens) (UniProt O00292). As to the kind of experiment: small molecules binding LEFTY2 protein – biochemical, small-molecule microarray, 635 nm fluorescence scan, primary screen (AID 1110). Conditions: higher = more signal.
The target in experiment [4] is Calmodulin-1 (Homo sapiens) (UniProt P0DP23). As to the kind of experiment: small molecules binding calmodulin-1 with EGTA – biochemical, small-molecule microarray, Cy5-labelled CALM1, profiling panel (AID 1111).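 Also: labelled calmodulin applied in Tris saline Tween buffer holding calcium plus EGTA and DTT.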 Conditions: Cy5-CALM1 binding fluorescence, higher = more signal.
The target is the same in experiment [5]. Description: small molecules binding Ca-loaded calmodulin-1 – biochemical, small-molecule microarray, Cy5-labelled CALM1, plus calcium, artefact control for SMM control-protein annotation, profiling panel (AID 1112).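 Also: score merges spot fluorescence with signal to noise from triplicate slides.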 Conditions: Cy5-CALM1 binding fluorescence, higher = more signal.
Experiment [6] in a line: probe aWnt5a binding to arrayed compounds – biochemical, biotinylated probe, 635/667 nm fluorescence, primary screen (AID 1113).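 Also: score merges 667 nm fluorescence intensity with signal-to-noise per printed feature.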 Conditions: small-molecule microarray, higher = more signal.
The nature of experiment [7]: probe aShh binding to arrayed compounds – biochemical, biotinylated probe, 635/667 nm fluorescence, primary screen (AID 1114).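 Also: probe is biotin-labelled aShh protein from a stem cell growth factor screen; measures binding of labelled protein to compounds printed on the slide; score merges feature fluorescence at 667 nm with signal-to-noise.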 To be noted: small-molecule microarray, higher = more signal.
Experiment [8] can be described thus: probe aNog binding to arrayed compounds – biochemical, biotinylated probe, 635/667 nm fluorescence, primary screen (AID 1115).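 Also: probe is biotinylated aNog protein used at 0.15 µg/mL for 1 h at 4 C; z-score combines 667 nm fluorescence of each spot with its signal to noise.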 Conditions: small-molecule microarray, higher = more signal.
In experiment [9] the target is Torsin-1A-interacting protein 1 (Homo sapiens) (UniProt Q5JTV8). As to the kind of experiment: compound microarray binding of lysate hLAP1 – cell lysate, small-molecule microarray, COS7 lysate, 635/667 nm fluorescence, primary screen (AID 1116). To be noted: 635 nm fluorescence, higher = more signal.
Chain of Torsin-1A-interacting protein 1 (Homo sapiens) (Q5JTV8 whole entry, looked up): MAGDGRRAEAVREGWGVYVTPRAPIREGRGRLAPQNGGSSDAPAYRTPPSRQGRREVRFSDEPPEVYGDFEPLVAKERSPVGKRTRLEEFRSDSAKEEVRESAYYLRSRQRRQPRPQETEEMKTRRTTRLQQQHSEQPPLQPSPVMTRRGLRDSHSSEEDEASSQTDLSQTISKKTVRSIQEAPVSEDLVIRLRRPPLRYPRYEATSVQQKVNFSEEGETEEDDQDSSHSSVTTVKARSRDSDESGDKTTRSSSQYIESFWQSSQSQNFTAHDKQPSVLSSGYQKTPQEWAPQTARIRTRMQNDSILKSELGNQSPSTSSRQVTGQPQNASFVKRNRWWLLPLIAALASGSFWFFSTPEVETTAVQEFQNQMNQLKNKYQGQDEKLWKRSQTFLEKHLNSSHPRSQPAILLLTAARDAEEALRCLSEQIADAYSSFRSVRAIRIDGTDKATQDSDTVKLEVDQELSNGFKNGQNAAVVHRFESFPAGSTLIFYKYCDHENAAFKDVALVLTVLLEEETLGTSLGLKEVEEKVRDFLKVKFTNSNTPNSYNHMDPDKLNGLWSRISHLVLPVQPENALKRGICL
Experiment [10] has as its target Alpha-bungarotoxin (Bungarus multicinctus) (UniProt P60615). As to the kind of experiment: compounds binding labelled alpha-BTX control protein – biochemical, small-molecule microarray, Alexa647 label, 635/667 nm fluorescence, artefact control for SMM control protein annotation, profiling panel (AID 1117). Conditions: alpha-BTX-A647 binding fluorescence, higher = more signal.

The next experiment has as its target Albumin (Bos taurus) (UniProt P02769). As to the kind of experiment: compounds binding labelled BSA control protein – biochemical, small-molecule microarray, Alexa647 label, 635/667 nm fluorescence, artefact control for SMM control protein annotation, profiling panel (AID 1118).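 Also: score merges 667 nm emission intensity and signal-to-noise per printed compound spot.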 Conditions: BSA-A647 binding, fluorescence 635 nm, higher = more signal.
Experiment [11] in a line: probe aXIP binding to arrayed compounds – biochemical, NeuroSMM set, 635/667 nm fluorescence, primary screen (AID 1119).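 Also: probe is the protein aXip251-270 applied at 1 µg/mL to compound-printed slides; binding of probe to printed compounds measured as 667 nm fluorescence plus signal to noise.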 Conditions: small-molecule microarray, higher = more signal, called active from +8 up or from −8 down.
Experiment [12] is described as follows: probe aNOTCH3 binding on compound microarray – biochemical, small-molecule microarray, 635/667 nm fluorescence, primary screen (AID 1120).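 Also: probe is a biotin-tagged antibody raised against NOTCH3 rather than NOTCH3 protein; score merges spot fluorescence near 667 nm with spot signal to noise.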 To be noted: higher = more signal.
The nature of experiment [13]: probe aNOTCH2 binding on compound microarray – biochemical, small-molecule microarray, 635/667 nm fluorescence, primary screen (AID 1121).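 Also: score merges feature fluorescence read at 667 nm with its signal to noise.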 Conditions: higher = more signal.
In experiment [14] the target is Carbonic anhydrase 2 (Homo sapiens) (UniProt P00918). Description: compounds binding carbonic anhydrase 2 – biochemical, small-molecule microarray, Alexa647-labelled CAII, profiling panel (AID 1122). Conditions: CAII-A647 binding fluorescence, higher = more signal.
A short description of experiment [15]: COS7 lysate on small-molecule microarray, probe aHis, 635 nm (AID 1123).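 Also: z-score combines 667nm fluorescence intensity with signal-to-noise per printed compound spot.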 To be noted: COS7 cell lysate, fluorescence, higher = more signal.
Experiment [16] in a line: probe aLAP1 signal on lysate-treated microarray – cell lysate, small-molecule microarray, COS7 lysate, primary screen (AID 1124).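 Also: lysate comes from COS7 cells expressing LAP1 and is applied at 0.3 µg/mL; score merges spot fluorescence near 667 nm with signal-to-noise over triplicate slides.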 Conditions: probe aLAP1, fluorescence, higher = more signal.
For the next experiment, the system named is Sam68 (KHDRBS1). As to the kind of experiment: compounds binding KHDRBS1 protein – biochemical, small-molecule microarray, 635 nm fluorescence, primary screen (AID 1125).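 Also: score merges 667 nm channel intensity with signal to noise over triplicate slides.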 Conditions: higher = more signal.
Experiment [17] deals with Chordin-like protein 2 (CHRDL2). Description: compounds binding chordin-like 2 – biochemical, small-molecule microarray, 635 nm fluorescence, primary screen (AID 1126).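 Also: printed compound slides probed with Chrdl2 protein at 4 µg/mL for 1 h at 4 C; score merges 667 nm emission intensity with signal to noise over three replicate slides.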 To be noted: fluorescence 635 nm, higher = more signal.
Experiment [18] addresses Concanavalin-A (Canavalia ensiformis) (UniProt P02866). Description: compounds binding concanavalin A lectin – biochemical, small-molecule microarray, Alexa647 label, 635 nm, artefact control for SMM control protein annotation, primary screen (AID 1127).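 Also: z combines 667 nm emission intensity with signal-to-noise across three replicate slides.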 To be noted: ConA-A647 binding fluorescence, higher = more signal.

Molecules are shown by their SMILES. Activity calls are given as the source filed them.

Chain of Left-right determination factor 2 (Homo sapiens) (O00292 whole entry, looked up): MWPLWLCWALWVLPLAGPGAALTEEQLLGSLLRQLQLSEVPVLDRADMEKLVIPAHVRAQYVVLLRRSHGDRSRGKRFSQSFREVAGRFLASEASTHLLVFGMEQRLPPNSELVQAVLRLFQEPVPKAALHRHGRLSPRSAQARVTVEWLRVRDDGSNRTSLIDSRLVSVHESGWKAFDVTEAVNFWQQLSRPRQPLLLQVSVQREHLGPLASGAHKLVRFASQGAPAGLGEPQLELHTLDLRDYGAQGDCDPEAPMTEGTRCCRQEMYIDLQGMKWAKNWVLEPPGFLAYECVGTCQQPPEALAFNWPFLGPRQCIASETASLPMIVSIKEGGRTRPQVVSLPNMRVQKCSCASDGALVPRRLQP
Chain of Albumin (Bos taurus) (P02769 whole entry, looked up): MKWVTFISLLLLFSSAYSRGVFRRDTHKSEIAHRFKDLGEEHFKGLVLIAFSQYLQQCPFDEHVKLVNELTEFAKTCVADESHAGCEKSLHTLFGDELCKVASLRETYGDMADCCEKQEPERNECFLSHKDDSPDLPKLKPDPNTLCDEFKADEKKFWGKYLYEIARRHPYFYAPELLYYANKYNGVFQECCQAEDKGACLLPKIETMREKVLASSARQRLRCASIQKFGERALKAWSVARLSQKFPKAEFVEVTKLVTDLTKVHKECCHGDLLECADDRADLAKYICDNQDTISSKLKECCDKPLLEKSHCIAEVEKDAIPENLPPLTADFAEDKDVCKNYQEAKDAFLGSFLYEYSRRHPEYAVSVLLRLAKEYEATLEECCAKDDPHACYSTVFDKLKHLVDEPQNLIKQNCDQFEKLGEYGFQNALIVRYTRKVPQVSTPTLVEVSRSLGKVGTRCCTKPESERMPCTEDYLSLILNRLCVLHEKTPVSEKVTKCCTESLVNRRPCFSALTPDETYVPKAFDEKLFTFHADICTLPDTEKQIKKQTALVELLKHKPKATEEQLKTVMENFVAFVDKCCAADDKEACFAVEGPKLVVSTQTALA
Chain of Alpha-bungarotoxin (Bungarus multicinctus) (P60615 whole entry, looked up): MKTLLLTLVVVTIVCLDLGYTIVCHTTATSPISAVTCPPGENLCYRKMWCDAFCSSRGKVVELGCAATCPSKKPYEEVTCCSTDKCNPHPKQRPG
Chain of Concanavalin-A (Canavalia ensiformis) (P02866 whole entry, looked up): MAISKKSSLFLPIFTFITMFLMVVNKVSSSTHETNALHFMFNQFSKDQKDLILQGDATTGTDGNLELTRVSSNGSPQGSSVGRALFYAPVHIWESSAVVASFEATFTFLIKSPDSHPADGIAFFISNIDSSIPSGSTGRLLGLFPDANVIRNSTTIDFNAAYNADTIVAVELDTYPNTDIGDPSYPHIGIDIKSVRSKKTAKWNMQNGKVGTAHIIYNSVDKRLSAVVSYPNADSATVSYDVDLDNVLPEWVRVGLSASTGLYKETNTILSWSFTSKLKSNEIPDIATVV

In the case of `COC(=O)[C@@]1(Cc2ccc(OC)cc2)[C@@H]2[C@@H](CC(=O)[C@H]2CC(=O)C(=O)N2CCCC2)CN1C(=O)c1ccccc1`, the composite z-score in [1] amounted to 0.43; in [3] it was 0.352; in experiment [4], 2.05; in experiment [5], 1.02; in experiment [6], 1.31; in experiment [7] it was 2.68. Besides, the composite z-score in experiment [8] worked out at 2.97; in experiment [9], 2.12; in [10] it was 1.49; with Albumin (Bos taurus), 0.979; in [12], 1.75; in experiment [13], 1. Besides, the composite z-score in experiment [14] was determined as 0.856; in experiment [15] it was 3.45; in [16] it was 0.921; in the experiment with Sam68 (KHDRBS1), 1.09; in experiment [17] it was 0.251; in experiment [18], 1.18. For the same molecule, the z-score in experiment [2] is -1.83. Also, in experiment [11], the composite Z-score is -0.766 (inactive).
With `O=C1C2C=CC(C(O)c3cccc(O)c3)N(Nc3ccccc3F)C2C(=O)N1c1ccccc1` (stereo not given), the composite z-score was 0.623 in [1]; -0.31 in experiment [3]; -0.325 in experiment [4]; -0.607 in experiment [5]; -0.0425 in experiment [6]; 0.656 in [7]. In addition, the composite z-score in experiment [8] was -0.261; in experiment [9] it was -0.165; in experiment [10] it was -0.234; in the experiment with Albumin (Bos taurus), 0.92; in [12] it was 0.025; in [13], -0.141. In addition, the composite z-score in [14] was 0.756; in experiment [15], -0.0811; in experiment [16], -0.841; in the experiment with Sam68 (KHDRBS1), 0.664; in experiment [17], -0.406; in experiment [18], 0.0597. In addition, in experiment [2], the z-score is -2.21. The composite Z-score in experiment [11] is -0.539 (inactive).
As for `C=CCN1C(=O)[C@]2(O[C@H](CCn3cc([C@H](O)c4ccccc4)nn3)[C@@H]([Si](C)(C)c3ccc(OC)cc3)[C@@H]2C)c2cc(N3C(=O)c4cccc5cccc3c45)ccc21`, the composite z-score is 0.87 in experiment [1]; -0.744 in experiment [3]; 0.313 in experiment [4]; -0.58 in experiment [5]; -0.156 in experiment [6]; -0.0769 in [7]. The composite z-score was -0.0809 in experiment [8]; 0.404 in [9]; 1.39 in [10]; 0.626 with Albumin (Bos taurus); -0.141 in experiment [12]; -0.126 in [13]. The composite z-score was 0.522 in experiment [14]; 0.515 in experiment [15]; 0.389 in experiment [16]; 0.598 in the experiment on Sam68 (KHDRBS1); -0.693 in [17]; 0.471 in experiment [18]. Further, in experiment [2], the z-score is -4.4. The composite Z-score in [11] is 0.783 (inactive).
Consider `CCOC(=O)C1=CCC(c2cc3ccccc3[nH]2)N(S(=O)(=O)c2ccccc2[N+](=O)[O-])C1` (stereo not given), for which the composite z-score in [1] was 0.833; in experiment [3] it was -0.335; in [4], -0.115; in [5] it was -0.472; in experiment [6], 0.0839; in experiment [7], 0.0121. Besides, the composite z-score in [8] was -0.142; in experiment [9], 0.161; in experiment [10], 1.97; with Albumin (Bos taurus) it was 0.476; in experiment [12] it was 0.051; in experiment [13], -0.188. Further, the composite z-score in experiment [14] worked out at 0.674; in experiment [15], 2.37; in experiment [16], 0.375; in the experiment with Sam68 (KHDRBS1), 0.644; in experiment [17], 0.0846; in experiment [18], 0.558. Moreover, in experiment [2], the z-score was -1.86. For the same molecule, the composite Z-score in [11] is 4.63 (inactive).
In the case of `C=CCC(OC(C)=O)[C@@H]1[C@@H](N(Cc2cc3ccccc3o2)C(=O)Cc2ccc(OC)cc2)c2cc(OCCCO)ccc2N1C(=O)Cc1ccc(OC)cc1` (stereo not given in full), the composite z-score in experiment [1] was -0.133; in [3] it was -0.0735; in experiment [4], -0.211; in experiment [5], 0.158; in experiment [6], -0.0981; in [7], -0.0626. The composite z-score in experiment [8] was -0.303; in experiment [9], -0.0544; in [10], 0.673; with Albumin (Bos taurus), -0.477; in experiment [12] it was -0.0711; in [13] it was -0.153. Further, the composite z-score in experiment [14] is 0.426; in experiment [15] it was -0.188; in experiment [16], 0.107; in the experiment on Sam68 (KHDRBS1), -0.0765; in experiment [17], 0.208; in experiment [18], -0.395. The molecule also returned a z-score in experiment [2] of 0.028. For the same molecule, the composite Z-score in experiment [11] was -0.188 (inactive).
Turning to `COC(=O)C1=CC(CCCO)=CC(c2ccc(CN3CCCC3)cc2)N(Cc2sc3ccccc3c2Cl)C=C1C(=O)OC` (stereo not given), the composite z-score in [1] turned out to be 1.34; in [3], 1.17; in experiment [4], 2.96; in experiment [5] it was 1.22; in experiment [6], 0.0625; in experiment [7], 0.661. The composite z-score in experiment [8] is 2.08; in experiment [9], 3.75; in experiment [10], 3.77; in the experiment with Albumin (Bos taurus), 1.05; in experiment [12], 0.734; in [13] it was 0.157. The composite z-score was 0.788 in experiment [14]; 2.95 in experiment [15]; 0.926 in [16]; 1.3 in the experiment with Sam68 (KHDRBS1); 0.153 in [17]; 1.21 in experiment [18]. In experiment [2], the z-score is -0.574. The composite Z-score in experiment [11] is 3.3 (inactive).
